# Measurements as given in PubChem BioAssay (Tox21).
# Values joined by “and” are separate entries in the source; they are usually repeats but may differ in a detail not shown here. Equal values may be shown once. Inconclusive results are not listed. Where a call stands in place of a potency, no number is given. Some structures have more than one record in an assay (separate samples or runs), and their calls can disagree. Active and inactive are the calls of the source. Unless noted, calls come from the whole dose curve; as a rule, active = well fitted curve in the direction sought with a large enough effect in the repeat runs; inconclusive = weak or mixed curves; inactive = no such curve, though single readings can be large; an effect the other way counts as inactive or inconclusive.
# Assays:
# [1] = qHTS assay to identify small molecule antagonists of the estrogen related receptor (ERR) signaling pathway from Tox21 library - cell viability counter screen (AID 1224834); note: nearly all actives have a fitted effect of over 30% in size; note: potency is the fitted concentration of half-maximal effect
# Outline: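 Fluorescence from CellTiter-Fluor gives the viability read-out, taken 30 min after reagent addition. Before that, ERR cells seeded 6 h earlier were incubated with compounds for 17.5 h at 37 C.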
# [2] = target: Luciferin 4-monooxygenase (Photinus pyralis) (UniProt P08659); assay: qHTS assay to identify small molecule inhibitors of firefly luciferase (AID 1224835); note: nearly all actives have a fitted effect of over 25% in size; note: potency is the fitted concentration of half-maximal effect
# Outline: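 Quantitative HTS format; KM concentrations of both substrates. Purified P. pyralis FLuc activity quantified from luminescence images.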
# [3] = qHTS assay to identify small molecule antagonists of the constitutive androstane receptor (CAR) signaling pathway - cell viability counter screen (AID 1224837); note: nearly all actives have a fitted effect of over 45% in size
# Outline: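 HepG2-CYP2B6-hCAR cells, 2500/well, 4 hr pre-incubation; compound titration, 15 conc.; CITCO 50 nM final; 23 hr, 37 C/5% CO2; CellTiter-Fluor, fluorescence intensity.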
# [4] = target: Nuclear receptor subfamily 1 group I member 3 (Homo sapiens) (UniProt Q14994); assay: qHTS assay to identify small molecule antagonists of the constitutive androstane receptor (CAR) signaling pathway (AID 1224838);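 note: HepG2 cells stably expressing hCAR with CYP2B6 luciferase reporter stimulated by CITCO; nearly all actives have a fitted effect of over 40% in size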; note: potency is the fitted concentration of half-maximal effect
# Outline: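 HepG2-CYP2B6-hCAR cells; 4 h pre-incubation; cpd (15 conc) + CITCO 50 nM final; 24 h, 37 C/5% CO2; ONE-Glo, luminescence.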
# [5] = target: Nuclear receptor subfamily 1 group I member 3 (Homo sapiens) (UniProt Q14994); assay: qHTS assay to identify small molecule agonists of the constitutive androstane receptor (CAR) signaling pathway (AID 1224839);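 note: HepG2 cells stably carrying human CAR and a CYP2B6 luciferase reporter; nearly all actives have a fitted effect of over 15% in size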
# Outline: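 Stable hCAR/CYP2B6-2.2kb HepG2 line in DMEM with 10% FBS; compounds (15 concentrations) and 0.75 uM PK11195 final, 24 h at 37 C/5% CO2, then ONE-Glo luminescence after 30 min.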
# [6] = qHTS assay to identify small molecule antagonists of the estrogen related receptor signaling pathway with the pleiotropic PPARgamma coactivator (PGC) from Tox21 10K library (AID 1224841; call rule not given here; note: actives are mostly falling curves and most rising ones were filed inactive; nearly all actives have a fitted effect of over 50% in size; note: potency is the fitted concentration of half-maximal effect)
# Outline: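 PGC/ERR cell line, 2,000 cells/well; 6 h pre-incubation 37 C/5% CO2; compounds (DMSO) pinned in; 18 h, 37 C; One-Glo, 30 min RT; luminescence.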
# [7] = target: Thyrotropin receptor (Homo sapiens) (UniProt P16473); assay: qHTS assay to identify small molecule agonists of the thyroid stimulating hormone receptor (TSHR) signaling pathway (AID 1224843; calls by dose curve; note: nearly all actives have a fitted effect of over 45% in size; note: potency is the fitted concentration of half-maximal effect)
# Outline: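 TSHR-expressing HEK293 cells (800 per well) were exposed to compounds for 30 min at room temperature. cAMP was then detected by HTRF competition with cAMP-d2 and anti-cAMP cryptate, read after 1 h at room temperature. Fifteen concentrations, triplicate.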
# [8] = qHTS assay to identify small molecule agonists of the hypoxia (HIF-1) signaling pathway - cell viability counter screen (AID 1224844; calls by dose curve; note: nearly all actives have a fitted effect of over 50% in size; note: potency is the fitted concentration of half-maximal effect)
# Outline: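 ME-180 HRE-bla cells, 2,000/well, 0.5% dialyzed FBS; 5 hr settle, 17 hr compound at 37C/5% CO2; CCF4-AM reporter read first, then CellTiter-Glo luminescence after 30 min RT.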
# [9] = qHTS assay to identify small molecule agonists of H2AX - cell viability counter screen (AID 1224847; calls by dose curve; note: nearly all actives have a fitted effect of over 30% in size; note: potency is the fitted concentration of half-maximal effect; for activity change, negative = cytotoxicity: top concentration of the series differs between compounds)
# Outline: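 Viability of CHO-K1 (wild type) cells after 3 hr compound exposure was measured by CellTiter-Glo luminescence.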
# [10] = qHTS assay to identify small molecule antagonists of the estrogen related receptor (ERR) signaling pathway from Tox21 library (AID 1224848); note: nearly all actives have a fitted effect of over 50% in size; note: potency is the fitted concentration of half-maximal effect
# Outline: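 Cells: ERR line, 2,000/well; 6 h preincubation 37 C/5% CO2. Cpd in DMSO via pin tool; 18 h, 37 C. ONE-Glo, 30 min RT, luminescence.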
# [11] = qHTS assay to identify small molecule agonists of the estrogen related receptor (ERR) signaling pathway from Tox21 library (AID 1224849; calls by dose curve; note: nearly all actives have a fitted effect of over 15% in size); details: ERR reporter cell line, ONE-Glo luciferase, 18 h; at 92.4 µM (top of the series) unless noted
# Outline: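 ERR cells, 6 h pre-incubation 37 C/5% CO2; cpd in DMSO pinned; 18 h 37 C; ONE-Glo added, 30 min RT; luminescence read. Agonist mode, qHTS.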
# [12] = qHTS RealTime-Glo MT Cell Viability Assay in HEK293 cells - 32 hour (AID 1224868); note: nearly all actives have a fitted effect of over 50% in size; note: potency is the fitted concentration of half-maximal effect; for activity change, negative = cytotoxic: top concentration of the series differs between compounds
# Outline: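 Luminescence generated by NanoLuc from substrate produced by living HEK293 cells served as the viability signal. Each value reflects the reading at its stated time point during continuous 40 h compound exposure at 37 C.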
# [13] = qHTS assay to identify small molecule agonists of the constitutive androstane receptor (CAR) signaling pathway - cell viability counter screen (AID 1224836); note: nearly all actives have a fitted effect of over 45% in size; note: potency is the fitted concentration of half-maximal effect
# Outline: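 Fluorescence from CellTiter-Fluor indicates live cells after 23 h exposure. The human hepatoma line expresses hCAR and a CYP2B6-2.2kb reporter. Incubation medium contains 0.75 uM PK11195 (final).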
# [14] = qHTS assay to identify small molecule antagonists of the estrogen related receptor signaling pathway with the pleiotropic PPARgamma coactivator (PGC) from Tox21 10K library - cell viability counter screen (AID 1224840; active = well fitted cell-killing curve with a large enough effect in the repeat runs, not every such curve was filed as active; note: nearly all actives have a fitted effect of over 40% in size; note: potency is the fitted concentration of half-maximal effect)
# Outline: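 PGC/ERR cells, 2,000/well; 6 h pre-incubation 37 C/5% CO2; cpd in DMSO via pin tool; 17.5 h 37 C; CellTiter-Fluor, 30 min; fluorescence.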
# [15] = qHTS assay to identify small molecule agonists of H2AX (AID 1224845; active = well fitted activation curve with a large enough effect in the signal ratio in the repeat runs, not every such curve was filed as active; the % refers to the signal ratio; note: potency is the fitted concentration of half-maximal effect)
# Outline: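 Wild-type CHO-K1 cells plated overnight, then exposed 3 hr at 37C to compounds at 15 concentrations (0.76% DMSO). Lysed, then HTRF anti-pH2AX(S139)-cryptate/anti-H2AX-d2 detection after 24 hr at room temperature; emissions 665 and 620 nm.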
# [16] = A CellTox Green Cytotoxicity Assay to monitor cytotoxicity in HEK293 cells - 0 hour (AID 1224869); note: nearly all actives have a fitted effect of over 50% in size
# Outline: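 Nonlytic real-time cytotoxicity: HEK293 + CellTox Green reagent plated, 5 h preincubation, pintool compound addition (23 nL in DMSO), 37 C for 40 h, fluorescence measured at successive time points.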
# [17] = qHTS RealTime-Glo MT Cell Viability Assay in HepG2 cells - 40 hour (AID 1224870); note: nearly all actives have a fitted effect of over 50% in size; note: potency is the fitted concentration of half-maximal effect
# Outline: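 HepG2 cells mixed with RealTime-Glo MT reagents (NanoLuc plus cell-permeant prosubstrate) were seeded at 600 cells/well, incubated 5 h at 37 C/5% CO2, then pinned with compounds in DMSO; nonlytic luminescence tracked viability during 40 h treatment.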
# [18] = qHTS RealTime-Glo MT Cell Viability Assay in HepG2 cells - 24 hour (AID 1224867); note: nearly all actives have a fitted effect of over 50% in size; note: potency is the fitted concentration of half-maximal effect
# Outline: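 Tox21 10K library screened in qHTS format on HepG2 cells carrying RealTime-Glo reagents. Compounds were added after a 5 h preincubation, and the luminescent signal from continuous culture was measured repeatedly during 40 h treatment.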
# [19] = qHTS assay to identify small molecule agonists of the hypoxia (HIF-1) signaling pathway (AID 1224846; active = well fitted activation curve with a large enough effect in the signal ratio in the repeat runs, not every such curve was filed as active; the % refers to the signal ratio)
# Outline: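 Cell line: CellSensor HRE-bla ME-180; 2,000 cells/well; 0.5% dialyzed FBS; 5 h preincubation; DMSO compound pin transfer; 17 h, 37C, 5% CO2; CCF4-AM added; bla FRET signal scored for activation.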
# Chain of Nuclear receptor subfamily 1 group I member 3 (Homo sapiens) (Q14994 whole entry, looked up): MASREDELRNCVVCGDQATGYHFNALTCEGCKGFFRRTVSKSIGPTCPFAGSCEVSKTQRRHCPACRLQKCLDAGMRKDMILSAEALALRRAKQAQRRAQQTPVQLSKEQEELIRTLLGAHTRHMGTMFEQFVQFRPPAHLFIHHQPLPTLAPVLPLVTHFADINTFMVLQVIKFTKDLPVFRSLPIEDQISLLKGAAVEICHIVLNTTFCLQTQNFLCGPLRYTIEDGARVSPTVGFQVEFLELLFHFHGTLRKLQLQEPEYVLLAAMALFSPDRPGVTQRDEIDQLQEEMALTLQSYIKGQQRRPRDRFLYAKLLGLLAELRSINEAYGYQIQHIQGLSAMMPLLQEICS
# Chain of Thyrotropin receptor (Homo sapiens) (P16473 whole entry, looked up): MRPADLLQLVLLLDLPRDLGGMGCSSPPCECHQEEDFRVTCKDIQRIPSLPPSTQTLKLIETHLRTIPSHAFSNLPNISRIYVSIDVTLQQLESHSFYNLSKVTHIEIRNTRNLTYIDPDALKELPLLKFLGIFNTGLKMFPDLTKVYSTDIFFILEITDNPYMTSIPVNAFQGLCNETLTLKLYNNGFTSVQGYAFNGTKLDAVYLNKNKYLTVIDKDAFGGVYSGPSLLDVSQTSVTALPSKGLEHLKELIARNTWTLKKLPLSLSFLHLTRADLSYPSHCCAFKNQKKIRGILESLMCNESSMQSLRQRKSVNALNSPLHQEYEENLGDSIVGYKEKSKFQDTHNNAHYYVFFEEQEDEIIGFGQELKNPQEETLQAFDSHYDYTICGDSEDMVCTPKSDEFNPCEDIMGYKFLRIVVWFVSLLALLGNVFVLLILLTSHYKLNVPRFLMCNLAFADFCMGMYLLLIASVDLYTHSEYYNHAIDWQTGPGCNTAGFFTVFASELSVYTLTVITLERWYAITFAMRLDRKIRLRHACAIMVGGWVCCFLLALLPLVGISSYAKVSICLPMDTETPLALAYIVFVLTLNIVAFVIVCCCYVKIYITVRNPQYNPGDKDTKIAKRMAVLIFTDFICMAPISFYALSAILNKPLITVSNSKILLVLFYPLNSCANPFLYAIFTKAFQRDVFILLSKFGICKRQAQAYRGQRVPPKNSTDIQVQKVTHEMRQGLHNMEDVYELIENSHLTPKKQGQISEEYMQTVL
# Chain of Luciferin 4-monooxygenase (Photinus pyralis) (P08659 whole entry, looked up): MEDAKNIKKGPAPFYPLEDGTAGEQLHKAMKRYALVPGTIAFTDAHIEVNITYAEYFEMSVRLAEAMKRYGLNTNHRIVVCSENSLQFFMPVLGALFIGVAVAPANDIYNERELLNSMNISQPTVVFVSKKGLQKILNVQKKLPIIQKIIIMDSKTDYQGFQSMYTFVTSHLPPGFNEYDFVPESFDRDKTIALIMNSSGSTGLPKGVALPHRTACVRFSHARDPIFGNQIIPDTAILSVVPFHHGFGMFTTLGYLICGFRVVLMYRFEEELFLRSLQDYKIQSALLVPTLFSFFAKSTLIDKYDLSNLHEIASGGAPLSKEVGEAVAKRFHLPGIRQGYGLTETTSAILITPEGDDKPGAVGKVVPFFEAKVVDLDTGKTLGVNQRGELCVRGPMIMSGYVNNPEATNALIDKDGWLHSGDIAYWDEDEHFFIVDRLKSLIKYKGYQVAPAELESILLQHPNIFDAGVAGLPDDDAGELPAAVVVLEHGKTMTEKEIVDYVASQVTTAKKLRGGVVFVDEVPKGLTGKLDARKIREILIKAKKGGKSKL
compound,measurement,setting,value
O=C1C(Cl)=C(Cl)C(=O)C(Cl)=C1Cl,Potency,[1],34.2 µM (active) and 30.6 µM (active)
same,Potency,[2],31.6 µM (active) and 15.9 µM (active)
same,Potency,[3],inactive
same,Potency,[4],inactive
same,Potency,[5],inactive
same,Potency,[6],60.9 µM (active) and inactive
same,Potency,[7],27200 nM (active)
same,Potency,[8],54.8 µM (active) and 38.9 µM (active)
same,Potency,[9],inactive
same,Potency,[10],24300 nM (active)
same,"activity change, positive = activation",[11],-23.7% (inactive) and -49% (inactive)
same,Potency,[12],24.5 µM (active) and 19.5 µM (active)
CCC[CH2][Sn]([CH2]CCC)([CH2]CCC)[O][Sn]([CH2]CCC)([CH2]CCC)[CH2]CCC,Potency,[1],1.06 µM (active)
same,Potency,[13],752 nM (active)
same,Potency,[14],533 nM (active)
same,"activity, negative = inhibition",[6],332% [at 8.39 µM] (inactive)
same,Potency,[8],479 nM (active)
same,Potency,[15],278 nM (active)
same,Potency,[9],278 nM (active)
same,Potency,[10],377 nM (active)
same,"activity change, positive = activation",[11],-60.2% [at 8.39 µM] (inactive)
same,Potency,[12],170 nM (active)
same,cytotoxicity,[16],2.58% [at 6.97 µM] (inactive)
same,Potency,[17],537 nM (active)
O.O.O.O.O.O.O=S(=O)([O-])[O-].[Ni+2],Potency,[1],inactive
same,Potency,[13],inactive
same,Potency,[3],inactive
same,Potency,[14],inactive
same,Potency,[8],inactive
same,Potency,[15],inactive
same,Potency,[9],inactive
same,Potency,[18],inactive
same,Potency,[12],inactive
same,Potency,[16],inactive
CCCCn1cc[n+](C)c1.[Cl][Fe-]([Cl])([Cl])[Cl],Potency,[1],inactive
same,Potency,[13],inactive
same,Potency,[14],inactive
same,Potency,[8],inactive
same,Potency,[19],inactive
same,Potency,[9],inactive
same,Potency,[18],inactive
same,Potency,[16],inactive
same,Potency,[17],inactive
CCN(CC)C(=S)S,Potency,[1],54.9 µM (active) and 13.6 µM (active) and 24.3 µM (active)
same,Potency,[2],inactive
same,Potency,[13],54.9 µM (active) and 12.1 µM (active) and 19.3 µM (active)
same,Potency,[14],30.9 µM (active) and 6.08 µM (active) and 13.7 µM (active)
same,Potency,[7],inactive
same,Potency,[8],19.7 µM (active) and 8.66 µM (active) and 9.77 µM (active)
same,Potency,[15],inactive
same,Potency,[18],inactive and 21.9 µM (active)
same,Potency,[12],24.8 µM (active) and 4.87 µM (active) and 11 µM (active)
same,Potency,[16],inactive
same,Potency,[17],inactive and 21.9 µM (active)
CC(=O)[O-].CC(=O)[O-].CC(=O)[O-].[Sb+3],"viability change, negative = cytotoxic",[1],0.176% [at 3.27 µM] (inactive)
same,"viability change, negative = cytotoxic",[13],-15.6% [at 3.27 µM] (inactive)
same,"viability change, negative = cytotoxic",[14],3.7% [at 3.27 µM] (inactive)
same,"activity change, negative = cytotoxicity",[8],-10.5% [at 2.72 µM] (inactive)
same,activation (H2AX phosphorylation),[15],1.32% [at 5.45 µM] (inactive)
same,activation,[19],-0.789% [at 2.67 µM] (inactive)
same,"activity change, negative = cytotoxicity",[9],-1.46% [at 5.43 µM] (inactive)
same,"activity change, negative = cytotoxicity",[18],-0.623% [at 2.72 µM] (inactive)
same,"activity change, negative = cytotoxic",[12],7.03% [at 2.72 µM] (inactive)
O=C(O)[C@H](O)[C@@H](O)C(=O)O,Potency,[1],inactive
same,Potency,[2],inactive
same,Potency,[14],inactive
same,Potency,[8],inactive
same,Potency,[15],inactive
same,Potency,[9],inactive
same,Potency,[18],inactive
same,Potency,[16],inactive
same,Potency,[17],inactive
CSSC,Potency,[1],inactive
same,Potency,[2],inactive
same,Potency,[4],22000 nM (active)
same,Potency,[5],inactive
same,Potency,[14],inactive
same,Potency,[6],inactive
same,Potency,[7],inactive
same,Potency,[8],inactive
same,Potency,[15],inactive
same,Potency,[19],inactive
same,Potency,[9],inactive
same,Potency,[10],inactive
same,"activity change, positive = activation",[11],-6.7% (inactive)
same,Potency,[18],inactive
same,Potency,[16],inactive
same,Potency,[17],inactive
